The values below come from the supplement of paper PMC12340641.

Whole data set: some 1,000 compounds, median “relative growth in counter assay (no AraC = 100%, AraC + DMSO = 0%)” near -1.1, cut for the highest 2% near 20. The full list was thinned out, with the highest values kept by preference.

The assay concerns HEK293FT dCK*-only. Kind of assay: relative growth in counter assay (no AraC = 100%, AraC + DMSO = 0%); higher = more growth rescue independent of IKZF1. To be noted: compound concentration: 5 uM; AraC concentration: 0.3 uM; overnight pretreatment + 4 days AraC. The procedure: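 Growth recovery screen of the molecular-glue-like (Specs) library. HEK293FT cells expressing a dCK*-IKZF1 fusion (primary) or dCK* alone (counter) were pretreated overnight with compound at 5 uM, then given 0.3 uM AraC for 4 days. Hoechst nuclei were counted by imaging. Primary: normalised to pomalidomide (100%) and DMSO (0%), mean of 2 replicates. Counter: normalised to no-AraC (100%) and AraC+DMSO (0%), single replicate.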
On to `O=C(C1CCCCC1)N1CCOC(c2cccc(Nc3nccs3)n2)C1` (stereo not drawn), for which the “relative growth in counter assay” value is -5.66%. For `Cc1cccc(N2CC(C(=O)Nc3ccc(S(=O)(=O)Nc4ncccn4)cc3)CC2=O)c1C` (stereo not drawn), the “relative growth in counter assay” value is 2.21%. With `CCCC(=O)Nc1ccc(S(=O)(=O)Nc2cc(OC)nc(OC)n2)cc1` the figure was -1.4%; with `O=C(Nc1ccc(S(=O)(=O)Nc2ccccn2)cc1)c1ccco1`, 4.23%. The same measure for `CC(C)(C)N1CC(C(=O)Nc2ccc(S(=O)(=O)Nc3ncccn3)cc2)CC1=O` (stereo not drawn): 4.79%. With `CCCCc1cnc(Nc2cccc(C3CCN(C(=O)C(C)(C)NC(=O)COC)CC3)n2)s1`, the “relative growth in counter assay” value was -10.6%.

`CC(=O)N1CCCC(c2csc(Nc3ccccn3)n2)C1` (stereo not drawn): the “relative growth in counter assay” value amounted to 0.33%. With `O=C(O)CCOCCOCCOCCOCCNc1ccc2c(c1)C(=O)N(C1CCC(=O)NC1=O)C2=O` (stereo not drawn), the “relative growth in counter assay” value came to 9.95%. For the compound `CCOc1ccccc1OCC(=O)Nc1ccc(S(=O)(=O)Nc2ncccn2)cc1`, the “relative growth in counter assay” value is 2.46%. As for `COc1cccc(CCC(=O)N2CCOC(c3cccc(Nc4ncc(C)s4)n3)C2)c1` (stereo not drawn), the “relative growth in counter assay” value was 6.36%.

For the compound `O=C(Nc1ccc(S(=O)(=O)Nc2ccccn2)cc1)c1cccc(Cl)c1`, the “relative growth in counter assay” value came out at -0.42%. Turning to `O=C1CCC(N2C(=O)c3cc(F)c(N4CCN(CCC5CCNCC5)CC4)cc3C2=O)C(=O)N1` (stereo not drawn), the “relative growth in counter assay” value came to 1.21%.

With `O=C1CCCC/C1=C/Nc1ccc(S(=O)(=O)Nc2cnc3ccccc3n2)cc1`, the “relative growth in counter assay” value was determined as -1.17%.

As for `CCCc1cnc(Nc2cccc(C3CCN(C(=O)[C@@H]4CCCCN4)CC3)n2)s1`, the “relative growth in counter assay” value is -21.3%.

`CC(=O)Nc1ccc(-c2csc(Nc3ccc(Cl)cn3)n2)cc1`: the “relative growth in counter assay” value was -4.91%.

For the compound `Cc1cc(C)nc(NS(=O)(=O)c2ccc(NC(=O)CCl)cc2)n1`, the “relative growth in counter assay” value was 23.6%. With `Cc1cc(C)nc(NS(=O)(=O)c2ccc(NC(=O)CSc3nnnn3-c3ccccc3)cc2)n1` the figure was 1.47%; with `CCCc1cnc(Nc2cccc(C3CCN(C(=O)C4CCCCN4CCO)CC3)n2)s1` (stereo not drawn), -7.08%. Turning to `Cc1nc(Nc2cccc(C3CN(CC(=O)N4CCC(C)CC4)CCO3)n2)sc1C` (stereo not drawn), the “relative growth in counter assay” value is 7.05%. For the compound `Cc1cnc(Nc2cccc(C3CN(C(=O)C4CCCC4)CCO3)n2)s1` (stereo not drawn), the “relative growth in counter assay” value came to -17%. With `Cc1cccc(Nc2nc(-c3sc(NC(=O)c4ccccc4)nc3C)cs2)n1` the figure was 60.5%. Take `Cc1ccc(CC(=O)N2CCOC(c3cccc(Nc4nccs4)n3)C2)cc1C` (stereo not drawn): the “relative growth in counter assay” value is -4.97%.

For `Cc1ccc(Oc2ccc3c(c2)C(=O)N(c2ccc(C(N)=O)cc2)C3=O)cc1C`, the “relative growth in counter assay” value is 3.9%. As to `Cc1csc(Nc2cccc(C3CCCN3C(=O)c3cnc(C)nc3C)n2)n1` (stereo not drawn), the “relative growth in counter assay” value was found to be -4.08%.

Regarding `COc1cccc(OC)c1C(=O)N1CCOC(c2cccc(Nc3nc(C)cs3)n2)C1` (stereo not drawn), the “relative growth in counter assay” value was 10.3%. Consider `CC(=O)Nc1ccc(-c2csc(Nc3cccc(C)n3)n2)cc1`, for which the “relative growth in counter assay” value is 5.34%. With `O=C(O)CCOCCOCCOCCNc1cc2c(cc1F)C(=O)N(C1CCC(=O)NC1=O)C2=O` (stereo not drawn) the figure was 0.94%. Consider `Cc1cnc(Nc2cccc(C3CCN(C(=O)C4CCC4)CC3)n2)s1`, for which the “relative growth in counter assay” value was -21%.

Consider `Cc1ccc2[nH]nc(C(=O)N3CCCC3c3cccc(Nc4nc(C)cs4)n3)c2c1` (stereo not drawn), for which the “relative growth in counter assay” value amounted to 2.1%. The same measure for `Cc1cnc(Nc2cccc(C3CN(C(=O)C4(c5ccccc5)CC4)CCO3)n2)s1` (stereo not drawn): -7.66%; for `Cc1cnc(Nc2cccc(C3CCN(CC(=O)N4CCC(C)CC4)CC3)n2)s1`: -9.8%. With `CC(=O)Nc1ccc(-c2csc(Nc3ccccn3)n2)cc1` the figure was 15.7%. The same measure for `O=C(Nc1ccc(S(=O)(=O)Nc2ncccn2)cc1)c1ccc(Br)cc1`: 1.1%; for `COCC(C)NC(=O)CN1CCC(c2cccc(Nc3nc(C)c(C)s3)n2)CC1` (stereo not drawn): 25.6%. As for `Cc1csc(Nc2cccc(C3CN(C(=O)CCC4CCCC4)CCO3)n2)n1` (stereo not drawn), the “relative growth in counter assay” value stood at 32.3%. The same measure for `COc1ccc(Cl)cc1NC(=O)CSc1nnc2c(n1)[nH]c1ccc(F)cc12`: 5.27%.

As to `Cc1nc(Nc2cccc(C3CCN(CC(=O)N4CCC(C)CC4)CC3)n2)sc1C`, the “relative growth in counter assay” value was determined as 26.6%. With `CCCCc1cnc(Nc2cccc(C3CCN(C(=O)[C@@H]4CCCN4CCO)CC3)n2)s1`, the “relative growth in counter assay” value amounted to 2.3%. With `Cc1cnc(Nc2cccc(C3CCN(CC(=O)N(C)C4CCCCC4)CC3)n2)s1`, the “relative growth in counter assay” value was -15.6%. With `Cc1ccnc(NS(=O)(=O)c2ccc(NC(=O)C3c4ccccc4Oc4ccccc43)cc2)n1` the figure was -3.45%; with `COCC(=O)N1CCC(c2cccc(Nc3nc(C)cs3)n2)CC1`, 14%; with `Cc1csc(Nc2cccc(C3CCCN3CC(N)=O)n2)n1` (stereo not drawn), 16.8%. Regarding `CCOCCC(=O)Nc1ccc(S(=O)(=O)Nc2ncccn2)cc1`, the “relative growth in counter assay” value is 3.97%. With `Cc1cc(C)c2[nH]c3nc(SCC(=O)Nc4cccc(Cl)c4C)nnc3c2c1`, the “relative growth in counter assay” value was -20.1%. Take `Nc1ccc(C(=O)N2CCCC2c2cccc(Nc3nccs3)n2)cn1` (stereo not drawn): the “relative growth in counter assay” value was -0.6%. As to `Cc1csc(Nc2cccc(C3CCCN3C(=O)c3cn4cc(Cl)ccc4n3)n2)n1` (stereo not drawn), the “relative growth in counter assay” value came to 22.3%.

For the compound `CC(=O)N1CCC(Cc2cccc(Nc3nccs3)n2)CC1`, the “relative growth in counter assay” value is -8.99%. `O=C(C1CCCCC1)N1CCC(c2cccc(Nc3nccs3)n2)CC1`: the “relative growth in counter assay” value was -10.8%. As to `Cn1nccc1/C=C/C(=O)N1CCCC1c1csc(Nc2ccccn2)n1` (stereo not drawn), the “relative growth in counter assay” value is -0.93%.

Turning to `Cc1cnc(Nc2cccc(C3CN(C(=O)C45CC6CC(CC(C6)C4)C5)CCO3)n2)s1` (stereo not drawn), the “relative growth in counter assay” value was determined as -1.75%.

As to `Cc1cc(C)c2[nH]c3nc(SCC(=O)Nc4ccc(Cl)cc4)nnc3c2c1`, the “relative growth in counter assay” value was found to be -17.9%. The same measure for `Cc1cnc(Nc2cccc(C3CN(C(=O)C(C)(C)C)CCO3)n2)s1` (stereo not drawn): -10.3%; for `COc1ccccc1OCC(=O)Nc1ccc(S(=O)(=O)Nc2nc(C)cc(C)n2)cc1`: -7.04%; for `Cc1csc(Nc2cccc(C3CN(C(=O)CCCc4ccc(F)cc4)CCO3)n2)n1` (stereo not drawn): 36.2%. Turning to `COc1ccc(N2CC(C(=O)Nc3ccc(S(=O)(=O)Nc4nc(C)cc(C)n4)cc3)CC2=O)cc1` (stereo not drawn), the “relative growth in counter assay” value worked out at 7.32%. The same measure for `O=C1CCC(N2C(=O)c3cccc(N4CCC(C(=O)O)CC4)c3C2=O)C(=O)N1` (stereo not drawn): 3.86%. The same measure for `O=[N+]([O-])c1ccc(S(=O)(=O)Nc2ccc(S(=O)(=O)Nc3ncccn3)cc2)cc1`: 0.33%. The same measure for `Cc1ccc(Cl)cc1NC(=O)CSc1nnc2c(n1)[nH]c1ccc(F)cc12`: -2.7%; for `CN(C)CC(=O)N1CCCC1c1cccc(Nc2nccs2)n1` (stereo not drawn): -0.55%; for `Cc1ccn(CCC(=O)N2CCOC(c3cccc(Nc4ncc(C)s4)n3)C2)n1` (stereo not drawn): -1.16%. Turning to `Cc1nc(Nc2cccc(C3CCN(C(=O)c4n[nH]c5c4CCCC5)CC3)n2)sc1C`, the “relative growth in counter assay” value is 14%. The same measure for `O=C(Nc1ccc(S(=O)(=O)Nc2ncccn2)cc1)Oc1ccccc1`: -1.98%. Take `Cc1cc(NS(=O)(=O)c2ccc(NC(=O)C3COc4ccccc4O3)cc2)nc(C)n1` (stereo not drawn): the “relative growth in counter assay” value was -10.4%.

For the compound `CNC(=O)C(c1cccc(Nc2ncc(C)s2)n1)C1CCN(C(=O)[C@H](CC(C)C)NC(=O)OC(C)(C)C)CC1` (stereo partly drawn), the “relative growth in counter assay” value was 8.97%. The same measure for `Cc1cnc(Nc2cccc(CC3CCN(C(=O)C4CCCCC4)CC3)n2)s1`: -6.51%. As to `O=C(C1CCCCC1)N1CCOC(c2cccc(Nc3ncc(Cc4cccc(Cl)c4)s3)n2)C1` (stereo not drawn), the “relative growth in counter assay” value is 13.1%. With `CC(=O)Oc1cccc(N2C(=O)c3ccc(Oc4ccc(N)cc4)cc3C2=O)c1` the figure was -2.02%; with `COc1ccc(C(=O)Nc2ccc(S(=O)(=O)Nc3nccc(C)n3)cc2)cc1`, -6.7%; with `Cc1cnc(Nc2cccc(C3CCN(C(=O)CCc4nc5ccccc5[nH]4)CC3)n2)s1`, -4.59%. With `CCCc1cnc(Nc2cccc(C3CCN(C(=O)C4CCCCN4CCCO)CC3)n2)s1` (stereo not drawn) the figure was -21.2%; with `CC(C)CC(=O)N1CCCC1c1csc(Nc2ccccn2)n1` (stereo not drawn), -4%.

As for `Cn1nccc1/C=C/C(=O)N1CCCC(c2cc3ccccc3c(Nc3nccs3)n2)C1` (stereo not drawn), the “relative growth in counter assay” value stood at -13.3%. In the case of `CC(=O)Nc1ccc(S(=O)(=O)N(Cc2ccccc2)c2ccccn2)cc1`, the “relative growth in counter assay” value was 21%.

As for `CCCC(C)C(=O)Nc1ccc(S(=O)(=O)Nc2nccc(C)n2)cc1` (stereo not drawn), the “relative growth in counter assay” value is -3.64%. With `COCC(C)NC(=O)CN1CCC(c2cccc(Nc3nccs3)n2)CC1` (stereo not drawn) the figure was -1.53%; with `O=C1c2ccc(Oc3ccc(NC(=O)C(F)(F)F)cc3)cc2C(=O)N1c1ccc(O)cc1`, -3.44%; with `Cc1ccccc1N1C(=O)c2ccc(Oc3ccc(N)cc3)cc2C1=O`, 12.7%. For `Cc1ccc(OCC(=O)Nc2ccc(S(=O)(=O)Nc3cc(C)nc(C)n3)cc2)c(C)c1`, the “relative growth in counter assay” value is -2.7%. With `Cc1cc(C)nc(NS(=O)(=O)c2ccc(Nc3nc(-c4ccc(Cl)cc4)cs3)cc2)n1` the figure was -7.62%. Take `Cc1csc(Nc2cccc(C3CN(C(=O)COc4c(C)cccc4C)CCO3)n2)n1` (stereo not drawn): the “relative growth in counter assay” value is 1.27%. The same measure for `Cc1cc(C)nc(NS(=O)(=O)c2ccc(NC(=O)CCN3C(=O)c4ccccc4C3=O)cc2)n1`: -7.05%.

As for `Cc1csc(Nc2cccc(C3CCCN3C(=O)c3ccc4[nH]c(C(C)C)nc4c3)n2)n1` (stereo not drawn), the “relative growth in counter assay” value was found to be 30.5%.

`O=[N+]([O-])c1ccc(S(=O)(=O)Nc2ccccn2)cc1`: the “relative growth in counter assay” value was -0.83%. With `COc1cc(NS(=O)(=O)c2ccc(NCc3ccccc3O)cc2)nc(OC)n1`, the “relative growth in counter assay” value was -0.72%. For `CS(=O)(=O)Nc1ccc(S(=O)(=O)Nc2ncccn2)cc1`, the “relative growth in counter assay” value was 3.46%.

Consider `Cc1cnc(Nc2cccc(C3CCN(C(=O)C4C5C=CC(C5)C4C(=O)NCCO)CC3)n2)s1` (stereo not drawn), for which the “relative growth in counter assay” value is -24.7%. Consider `Cc1cnc(Nc2cccc(C3CN(C(=O)c4ccccn4)CCO3)n2)s1` (stereo not drawn), for which the “relative growth in counter assay” value was -7.73%. The same measure for `O=C(/C=C/c1ccccc1)N1CCCC1c1csc(Nc2ccccn2)n1` (stereo not drawn): -3.28%; for `O=C(O)CCOCCOCCNc1ccc2c(c1)C(=O)N(C1CCC(=O)NC1=O)C2=O` (stereo not drawn): -0.35%; for `Cc1cnc(Nc2cccc(C3CN(C(=O)C4CCCO4)CCO3)n2)s1` (stereo not drawn): -14.9%.

For `CCN1CC(C(=O)N2CCC(c3cccc(Nc4ncc(C)s4)n3)CC2)CC1=O` (stereo not drawn), the “relative growth in counter assay” value was -1.29%.

Take `CCCc1cnc(Nc2cccc(C3CCN(C(=O)C4CCCCN4CC(=O)O)CC3)n2)s1` (stereo not drawn): the “relative growth in counter assay” value is -19.3%.

Take `CCCCc1cnc(Nc2cccc(C3CCN(C(=O)C4(C)CCCN4C(=O)OC(C)(C)C)CC3)n2)s1` (stereo not drawn): the “relative growth in counter assay” value stood at 5.27%. With `Cc1cnc(Nc2cccc(C3CN(C(=O)Cc4ccccc4)CCO3)n2)s1` (stereo not drawn) the figure was -5.45%; with `Cc1csc(Nc2cccc(C3CN(C(=O)CCOc4ccccc4C)CCO3)n2)n1` (stereo not drawn), 49.2%; with `CC(C)(C)c1ccccc1OCC(=O)Nc1ccc(S(=O)(=O)Nc2ncccn2)cc1`, -1.93%. Turning to `O=C(COc1ccc(F)cc1)N1CCC(c2cccc(Nc3nccs3)n2)CC1`, the “relative growth in counter assay” value is 6.47%. Regarding `CCCc1cnc(Nc2cccc(C3CCN(C(=O)[C@@H](N)C(C)O)CC3)n2)s1` (stereo partly drawn), the “relative growth in counter assay” value was -24.9%.
